These results are taken from PubChem BioAssay (NCATS).

Records with an inconclusive call do not appear. Values without a mark were called inactive. Calls of active or inactive are those of the source. Calls come from the whole dose curve; as a rule, active = well fitted cell-killing curve with a large enough effect; inconclusive = small, poorly fitted or top-dose-only effect, or effect the other way; inactive = no such curve, though single readings can be large or run the other way.
Potency is the fitted concentration of half-maximal effect.

This experiment can be described thus: MultiTox-Fluor Cytotoxicity Assay - LYMP1-002 - Dead Cells (AID 960).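 For cytotoxicity (dead cells): cells exposed to compound for 16 h at 37 °C; 0% = DMSO and 100% = tetraoctylammonium bromide.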 Note: nearly all actives have a fitted effect of over 60% in size. The conditions noted are these: LYMP1-002 lymphoblastoid cells, dead-cell protease fluorescence; series mostly up to 46.1 µM; cytotoxicity (dead cells): at the top concentration. An excerpt:
NIH Chemical Genomics Center [NCGC]
NIH Molecular Libraries Screening Centers Network [MLSCN]
National Institutes of Environmental Health Sciences [NIEHS]
National Toxicology Program [NTP]
We have developed a 1536-well cell-based assay for quantitative high throughput screening (qHTS) against a number of cell lines to determine in vitro cytotoxicity of small molecules. This particular assay uses a human lymphoblastoid cell line (LYMP1-002) purchased from Coriell Institute.
NCGC Assay Protocol Summary:
The MultiTox-Fluor Cytotoxicity Assay (Promega) is a homogeneous method to simultaneously measure the relative number of live and dead cells in culture by detecting changes in cell membrane integrity. There are two fluorogenic peptide substrates in the assay reagent. Viable cells are determined when the cell-permeant substrate (GF-AFC) enters the cell and is cleaved by protease from live cells resulting in liberated fluorophore. This live-cell protease activity restricted to viable cells is proportional to cell number. The dead cells are determined by using fluorogenic cell-impermeant peptide substrate (bis-AAF-R110) which cleaved by dead cell proteases leaking from damaged cell membrane.
Using the MultiTox-Fluor Cytotoxicity Assay, the relative number of dead cells was measured in the lymphoblastoid cell line with complete culture medium following compound treatment for 16 hours. The assay was performed in opaque black Kalypsys 1536-well plates. In the screen, tetraoctylammonium bromide was used as positive control. Library compounds were measured for their ability to cause acute toxicity in the cell line, as reflected by an increase in dead cell protease activity, in a concentration-dependent manner. Data were normalized to the controls for basal activity (DMSO only) and 100% stimulation (15 uM tetraoctylammonium bromide). AC50 values were determined from concentration-response data modeled with the standard Hill equation.
qHTS protocol for MultiTox-Fluor Cytotoxicity assay
[Step] [Parameter] [Value] [Description]
1. Reagent; 5 uL; 2500 lymphoblastoid cells/well
2. Time; 5 hr; 37 C incubation
4. Controls; 23 nL; Tetraoctylammonium bromide 6.4pM to 92 uM
5. Time; 16 hr; 37 C incubation
6. Reagent; 5 uL; MuliTox-Fluor Assay reagent
7. Time; 60 min; Room Temperature
8. Detection; dead-cell fluorescence (Ex/Em=485/520); EnVision plate reader
Keywords: cytotoxicity, lymphoblastoid cell line, fluorescence, NTPHTS, NTPHTS_NCGC, NIEHS, EPA, DSSTox, MLSMR, MLSCN, NIH Roadmap, qHTS, NCGC
Consider `CC(C)OC(=O)Cc1ccccc1`, for which the “cytotoxicity (dead cells)” value was -18.7%.

As for `Clc1cc(Cl)c(Cl)c(Cl)c1`, the “cytotoxicity (dead cells)” value was -7.78%. For `[N-]=[N+]=[N-]`, the “cytotoxicity (dead cells)” value is 1.59%. On to `COc1ccccc1N`, for which the “cytotoxicity (dead cells)” value is -6.67%. For `CC(C#N)CCC#N` (stereo not given), the “cytotoxicity (dead cells)” value was -2.03%. On the same count and under the same terms, with `CC(C)(C)c1ccccc1O` the figure was 22.2%; with `CC12CC1(C)C(=O)N(c1cc(Cl)cc(Cl)c1)C2=O` (stereo not given), 23.8%; with `CN(C)c1ccc(N(C)C)cc1`, 0.768%. Still for that read-out and setting: with `Nc1c(Br)cc([N+](=O)[O-])cc1[N+](=O)[O-]` the figure was -4.54%; with `Clc1ccc(C(Cl)(Cl)Cl)c(Cl)c1`, 18.2%; with `N#CCCC#N`, 27.1%. The same measure, in the same setting: with `N#CCCCCC#N` the figure was -9.6%; with `CC[N+](=O)[O-]`, 12%. Regarding `[O-][Cl+]O`, the “cytotoxicity (dead cells)” value is 2.82%. `CC(C)[N+](=O)[O-]`: the “cytotoxicity (dead cells)” value is -6.78%.

As for `Nc1ccc(Cc2ccc(N)cc2)cc1`, the “cytotoxicity (dead cells)” value is 14.2%. For the compound `Nc1c(Cl)cc([N+](=O)[O-])cc1Cl`, the “cytotoxicity (dead cells)” value is 10.9%. On the same count and under the same terms, for `COC(C)(C)C` the value was 2.44%. Still for that read-out and setting: with `C=CCCC#N` the figure was 7.5%; with `CC(=O)[O-].CC(=O)[O-].CC(=O)[O-].[Cr+3]`, 7.97%. With `O=C(O)C(Br)Br`, the “cytotoxicity (dead cells)” value was 7.09%. For `N#CC(Br)Br`, the “cytotoxicity (dead cells)” value is -5.53%.

As to `Cc1ccc(OP(=O)(Oc2ccc(C)cc2)Oc2ccc(C)cc2)cc1`, the Potency is 25.1 µM (active). Consider `Cc1ccc(N)cc1Cl`, for which the “cytotoxicity (dead cells)” value was 31.7%.

Regarding `COC(=O)c1ccccc1N`, the “cytotoxicity (dead cells)” value was 5.16%. Still for that read-out and setting: with `CSSC` the figure was -0.519%; with `Cc1cccc(C)c1N`, 4.08%. Take `Nc1cccc2ccccc12`: the “cytotoxicity (dead cells)” value is 13.5%. Turning to `CN(C)c1ccc(N)cc1`, the “cytotoxicity (dead cells)” value was 13.8%. As to `C=CC(=O)OC`, the “cytotoxicity (dead cells)” value was -6%. The same measure, in the same setting: with `O=[N+]([O-])CCO` the figure was -21.5%; with `N#CCc1ccccc1`, 3.74%; with `Nc1cc(Cl)ccc1Cl`, 5.93%. The same measure, in the same setting: for `CN(C)N=O` the value was 15.1%; for `Nc1ccc([N+](=O)[O-])cc1N`, 11.4%.

Turning to `Oc1cc(Cl)cc(Cl)c1`, the “cytotoxicity (dead cells)” value is 12.4%. `O=[N+]([O-])c1ccccc1O`: the “cytotoxicity (dead cells)” value is -11.1%. As to `O=[N+]([O-])c1cccc(O)c1`, the “cytotoxicity (dead cells)” value is -22.3%.

Regarding `CC(C)(C)OOC(=O)c1ccccc1`, the “cytotoxicity (dead cells)” value is 9.74%. On to `CCN(CC)N=O`, for which the “cytotoxicity (dead cells)” value was -0.225%.
